The results in this text go back to the supplement of paper PMC3342239.

Structures can show the parent of a compound that is named as a salt.

This test deals with Saccharomyces cerevisiae. As to the kind of experiment: fraction of cells in G1 phase (DNA content, flow cytometry); higher = more cells with unreplicated DNA (G1 delay). The following applies: temperature: 30 C; YPD; JTY2953 pdr5 snq2 (sensitized); drug added to: cultures diluted from stationary phase; 6-7 h. In outline: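 S. cerevisiae in YPD at 30°C was treated with library drugs, with DMSO-only wells as reference. Sensitized JTY2953 cultures diluted 1∶200 from overnight received a final 20 µg/ml and were fixed after 6–7 h; other runs dosed dividing JTY2953 (fixed 6 h later) or BY4741 (4.33 h later). Ethanol-fixed cells were stained with SYTOX Green and 10,000 events read by flow cytometry. G1 fraction is the Dean-Jett-Fox G1 peak area over G1 plus G2/M areas.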
As to `CC(C(=O)O)c1cccc(Oc2ccccc2)c1` (stereo not drawn) [Fenoprofen] (82.5501 µM), the “fraction of cells in G1 phase” value is 0.502.
The same measure for `CN(C)CCCC1(c2ccc(F)cc2)OCc2cc(C#N)ccc21` (stereo not drawn) [Citalopram] (61.652 µM): 0.454; for `N=c1nc(N2CCCCC2)cc(N)n1O` [Minoxidil] (95.5782 µM): 0.522; for `CN1CCC(=C2c3ccccc3CC(=O)c3sccc32)CC1` [Ketotifen fumarate] (64.6343 µM): 0.496.
The same measure for `CC[C@]1(O)C[C@@H]2CN(CCc3c([nH]c4ccccc34)[C@@](C(=O)OC)(c3cc4c(cc3OC)N(C)[C@H]3[C@@](O)(C(N)=O)[C@H](O)[C@]5(CC)C=CCN6CC[C@]43[C@@H]65)C2)C1` [Vindesine] (26.5271 µM): 0.478; for `CN(CCOc1ccc(CC2SC(=O)NC2=O)cc1)c1ccccn1` (stereo not drawn) [Rosiglitazone maleate] (42.2386 µM): 0.574.
For the compound `CCCOc1ccccc1-c1nc2[nH]nnc2c(=O)[nH]1` [Zaprinast] (73.7243 µM), the “fraction of cells in G1 phase” value is 0.482.
With `Cc1ccc(S(=O)(=O)NC(=O)NN2CC3CCCC3C2)cc1` (stereo not drawn) [Gliclazide] (61.8397 µM) the figure was 0.51.
With `CC(N/C(=N\C#N)Nc1ccncc1)C(C)(C)C` (stereo not drawn) [Pinacidil] (81.5229 µM) the figure was 0.51.
With `Nc1c(Br)cc(Br)cc1CN[C@H]1CC[C@H](O)CC1` [Ambroxol] (52.8948 µM) the figure was 0.529; with `COc1ccc2cc([C@H](C)C(=O)O)ccc2c1` [Naproxen] (86.8561 µM), 0.514.
Regarding `C[C@](N)(Cc1ccc(O)c(O)c1)C(=O)O` [Methyldopa] (94.6883 µM), the “fraction of cells in G1 phase” value was determined as 0.412.
The same measure for `NCCCC(O)(P(=O)(O)O)P(=O)(O)O` [Alendronate] (80.6158 µM): 0.456.
For the compound `COCCc1ccc(OCC(O)CNC(C)C)cc1` (stereo not drawn) [Metoprolol tartrate] (74.8023 µM), the “fraction of cells in G1 phase” value was 0.491.
With `O=C1CCC(N2C(=O)c3ccccc3C2=O)C(=O)N1` (stereo not drawn) [Thalidomide] (77.4486 µM), the “fraction of cells in G1 phase” value is 0.464.
With `CN1C(C(=O)Nc2ccccn2)=C(O)c2sccc2S1(=O)=O` [Tenoxicam] (59.2806 µM) the figure was 0.469; with `NC12CC3CC(CC(C3)C1)C2` [Amantadine HCl] (106.553 µM), 0.505.
The same measure for `CCCCCOC(=O)Nc1nc(=O)n([C@@H]2O[C@H](C)[C@@H](O)[C@H]2O)cc1F` [Capecitabine] (55.6483 µM): 0.442; for `Cc1scc2c1N(C(=O)CN1CCN(C)CC1)c1ccccc1NC2=O` [Telenzepine 2HCl] (53.9845 µM): 0.498; for `Cn1c(NCCN(CCO)CCCc2ccc([N+](=O)[O-])cc2)cc(=O)n(C)c1=O` [Nifekalant HCl] (49.327 µM): 0.479.
With `CC(=O)[C@H]1CC[C@H]2[C@@H]3CC=C4C[C@@H](O)CC[C@]4(C)[C@H]3CC[C@]12C` [Pregnenolone] (63.1936 µM) the figure was 0.586; with `C[N+](C)(C)CCOC(=O)CCC(=O)OCC[N+](C)(C)C` [Succinylcholine] (68.8691 µM), 0.467.
Take `CCOC(=O)c1cnc2c(cnn2CC)c1NN=C(C)C` [Etazolate] (69.1229 µM): the “fraction of cells in G1 phase” value is 0.5.
With `CCCCNc1cc(C(=O)O)cc(S(N)(=O)=O)c1Oc1ccccc1` [Bumetanide] (54.8812 µM) the figure was 0.566; with `COc1ccccc1OCC(O)CN1CCN(CC(=O)Nc2c(C)cccc2C)CC1` (stereo not drawn) [Ranolazine 2HCl] (46.7783 µM), 0.445; with `CC(C)(CO)[C@@H](O)C(=O)NCCC(=O)O` [Pantothenic acid] (91.2244 µM), 0.484.
Take `C=C1CC[C@H](O)C/C1=C/C=C1\CCC[C@]2(C)[C@@H]([C@H](C)CCCC(C)(C)O)CC[C@@H]12` [Calcifediol] (49.9188 µM): the “fraction of cells in G1 phase” value was determined as 0.545.
The same measure for `CCn1cc(C(=O)O)c(=O)c2cc(F)c(N3CCN(C)CC3)cc21` [Pefloxacine mesylate] (59.9942 µM): 0.465.
The same measure for `C[N+](C)(C)CCOC(N)=O` [Carbamylcholine Cl] (135.871 µM): 0.506.
With `CCOC(=O)[C@H](CCc1ccccc1)N[C@@H](C)C(=O)N1CCC[C@H]1C(=O)O` [Enalapril] (53.127 µM) the figure was 0.511; with `CC(C(=O)O)c1ccc2c(c1)Cc1cccnc1O2` (stereo not drawn) [Pranoprofen] (78.3466 µM), 0.479.
On to `O=C(NCCO[N+](=O)[O-])c1cccnc1` [Nicorandil] (94.7066 µM), for which the “fraction of cells in G1 phase” value came out at 0.516.
With `CC(C)(C)NC[C@H](O)COc1nsnc1N1CCOCC1` [Timolol maleate (s)] (63.2061 µM) the figure was 0.499; with `CC1(C)O[C@@H]2C[C@H]3[C@@H]4C[C@H](F)C5=CC(=O)C=C[C@]5(C)[C@@]4(F)[C@@H](O)C[C@]3(C)[C@]2(C(=O)CO)O1` [Fluocinolone acetonide] (44.1989 µM), 0.48; with `Cc1cccc(Nc2ccccc2C(=O)O)c1C` [Mefenamic acid] (82.887 µM), 0.464.
With `C1COC(NC(C2CC2)C2CC2)=N1` [Rilmenidine hemifumarate] (110.956 µM) the figure was 0.483; with `CC(=O)O[C@]1(C(C)=O)CC[C@H]2[C@@H]3C=C(Cl)C4=CC(=O)CC[C@]4(C)[C@H]3CC[C@@]21C` [Chlormadinone acetate] (44.5442 µM), 0.577; with `CC(C(=O)O)c1cccc(C(=O)c2ccccc2)c1` (stereo not drawn) [Ketoprofen+D153] (78.6509 µM), 0.495.
